Experiments:
Conditions in all cases: concentration: 1 μM, replicates: in singlicate; n = 1
DMPK2 = system: T1, DMPK2
T1 construct: gene CDC42BPG

DMPK = system: DMPK
DRAK1 = system: T2, DRAK1
T2 construct: gene STK17A

DRAK2 = system: T3, DRAK2
T3 construct: gene STK17B

DYRK1A = system: DYRK1A
DYRK1B = system: DYRK1B
DYRK2 = system: DYRK2
EGFR = system: EGFR
EIF2AK1 = system: EIF2AK1
EPHA1 = system: EPHA1
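Note: KINOMEscan kinase panel screen.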

Structure (SMILES)	%Inh (DMPK2) [%]	%Inh (DMPK) [%]	%Inh (DRAK1) [%]	%Inh (DRAK2) [%]	%Inh (DYRK1A) [%]	%Inh (DYRK1B) [%]	%Inh (DYRK2) [%]	%Inh (EGFR) [%]	%Inh (EIF2AK1) [%]	%Inh (EPHA1) [%]
Nc1cccc(-c2ccc3c(N)n[nH]c3c2)n1 [GSK2192730]	0	0	68	0	25	21	52	0	0	14
CC(=O)c1c(C)c2cnc(Nc3ccn(C)n3)nc2n(C2CCCC2)c1=O	1	0	0	0	13	0	0	5	0	4
COc1ccc(CSc2nnc(-c3ccc4ncsc4c3)o2)cc1C(F)(F)F	0	0	0	3	36	28	0	7	0	0
O=C(Nc1n[nH]c2nc(-c3cccs3)c(Br)cc12)C1CCCC1 [SB-743341]	9	5	9	7	24	0	36	1	31	10
CC(C)c1ccc(O)cc1Nc1ccnc2ccc(C(F)(F)F)cc12 [GW482059]	0	0	10	0	13	16	8	37	3	6
Cc1cnc(N)c(/C=C/c2cncc(C(=O)NCCc3ccc(Cl)cc3Cl)c2)c1.Cl [GSK190937]	3	0	18	0	8	15	4	0	0	0
CC(=O)c1cccc(NC(=O)NC2CCN(c3ccnc(Nc4ccc(F)cc4)n3)C2)c1 (stereo not shown) [GSK1379710]	6	0	6	0	0	27	17	18	0	7
CCCCc1nn2ncccc2c1-c1ccnc(NC2CC2)n1 [GW684374]	0	0	0	0	12	3	6	26	0	11
CCn1c(-c2ccccc2)nc2cnccc21 [SB-733416]	0	0	32	12	23	0	0	37	0	22
CCc1ccc(-c2ccc3c(c2)-c2n[nH]cc2S(=O)(=O)N3C)cc1	0	0	0	0	0	11	0	0	0	11
Cc1nccc(-c2c(-c3ccc(F)cc3)ncn2CCCN2CCOCC2)n1.Cl [SB-282975]	9	22	14	22	17	34	0	17	14	24
O=c1cc(N2CCOCC2)nc2n(Cc3cccc(Cl)c3Cl)c3ccccc3n12 [GSK2299009]	24	10	3	0	28	15	16	30	24	14
CN1c2ccc(-c3ccc(C(N)=O)cc3)cc2-c2[nH]ncc2S1(=O)=O	0	0	52	15	34	24	0	0	0	8
O=C1NC(=O)C(c2ccc(Cl)cc2)=C1Nc1ccc(O)cc1 [SB-340867]	0	0	0	0	1	0	0	5	0	16
CNc1nc(-c2ccc3c(N)n[nH]c3c2)cc(N2C[C@@H](C(=O)NC3CCCCC3)OC[C@H]2C)n1 [GSK2375584]	11	0	39	2	7	0	0	24	0	14
c1ccc(-c2ccnc3[nH]ccc23)cc1 [SB-693578]	0	0	8	0	34	0	19	17	6	25
